Test [1] addresses Mast/stem cell growth factor receptor Kit (Homo sapiens) (UniProt P10721). The conditions noted are these: at 1 µM.
The subject of test [2] is Mast/stem cell growth factor receptor Kit (Homo sapiens), P10721 [D816V]. The conditions noted are these: at 0.1 µM.
The test system is the same in test [3]. The conditions noted are these: at 1 µM.
The test system of test [4] is Mast/stem cell growth factor receptor Kit (Homo sapiens), P10721 [T670I]. Particulars: at 0.1 µM.
For test [5] the test system is unchanged. The conditions noted are these: at 1 µM.
For test [6], the system named is Mast/stem cell growth factor receptor Kit (Homo sapiens), P10721 [V560G]. Particulars: at 0.1 µM.
For test [7] the test system is unchanged. Particulars: at 1 µM.
Test [8] addresses Tyrosine-protein kinase Lck (Homo sapiens) (UniProt P06239). The conditions noted are these: at 0.1 µM.
Test [9] has the same target. Particulars: at 1 µM.
Test [10] has as its target Leukocyte tyrosine kinase receptor (Homo sapiens) (UniProt P29376). Particulars: at 0.1 µM.
Test [11] shares this target. Particulars: at 1 µM.
The target of test [12] is Tyrosine-protein kinase Lyn (Homo sapiens) (UniProt P07948). The conditions noted are these: at 0.1 µM.
Test [13] has the same target. Particulars: at 1 µM.
For test [14] the target is unchanged. The conditions noted are these: at 0.1 µM. The source holds these as a separate data set.
The target is the same in test [15]. Particulars: at 1 µM. This is another data set of the same source.
For test [16], the target named is T1, Tyrosine-protein kinase Mer (Homo sapiens) (UniProt Q12866).
T1 sequence (whole entry): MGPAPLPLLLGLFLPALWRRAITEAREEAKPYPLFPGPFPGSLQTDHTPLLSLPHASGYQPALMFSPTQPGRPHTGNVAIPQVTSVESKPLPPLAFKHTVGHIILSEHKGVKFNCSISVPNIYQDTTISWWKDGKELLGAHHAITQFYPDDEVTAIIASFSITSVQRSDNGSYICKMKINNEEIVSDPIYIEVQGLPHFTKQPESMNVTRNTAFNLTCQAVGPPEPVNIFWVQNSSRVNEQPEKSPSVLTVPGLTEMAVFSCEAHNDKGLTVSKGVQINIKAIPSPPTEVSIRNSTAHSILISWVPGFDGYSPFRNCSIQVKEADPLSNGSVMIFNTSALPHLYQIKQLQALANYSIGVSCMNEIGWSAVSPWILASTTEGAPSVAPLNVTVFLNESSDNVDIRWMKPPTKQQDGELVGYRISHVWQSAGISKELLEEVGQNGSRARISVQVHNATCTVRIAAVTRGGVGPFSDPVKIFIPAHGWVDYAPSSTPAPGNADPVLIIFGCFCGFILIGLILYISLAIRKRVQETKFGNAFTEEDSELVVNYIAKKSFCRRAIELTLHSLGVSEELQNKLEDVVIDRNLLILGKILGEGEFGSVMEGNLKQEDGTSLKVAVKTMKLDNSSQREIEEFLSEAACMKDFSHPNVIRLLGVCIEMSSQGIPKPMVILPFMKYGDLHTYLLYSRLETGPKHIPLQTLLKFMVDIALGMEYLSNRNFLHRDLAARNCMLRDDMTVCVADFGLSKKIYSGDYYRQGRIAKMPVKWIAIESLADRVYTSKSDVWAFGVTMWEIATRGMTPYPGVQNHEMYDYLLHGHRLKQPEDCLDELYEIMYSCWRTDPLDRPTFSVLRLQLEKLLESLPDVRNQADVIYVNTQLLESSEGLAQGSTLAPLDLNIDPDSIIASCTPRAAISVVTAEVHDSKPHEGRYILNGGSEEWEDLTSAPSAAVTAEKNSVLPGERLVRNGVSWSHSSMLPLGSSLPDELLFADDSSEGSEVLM
The conditions noted are these: at 0.1 µM.

Test [17] deals with T1, Tyrosine-protein kinase Mer (Homo sapiens). Particulars: at 1 µM.
Test [18] deals with Hepatocyte growth factor receptor (Homo sapiens) (UniProt P08581). The conditions noted are these: at 0.1 µM.
For test [19] the target is unchanged. Particulars: at 1 µM.
The target of test [20] is T2, Muscle, skeletal receptor tyrosine-protein kinase (Homo sapiens) (UniProt O15146).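 Further: values are mean inhibition of MuSK from the GSK PKIS kinase screening panel.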
T2 sequence (whole entry): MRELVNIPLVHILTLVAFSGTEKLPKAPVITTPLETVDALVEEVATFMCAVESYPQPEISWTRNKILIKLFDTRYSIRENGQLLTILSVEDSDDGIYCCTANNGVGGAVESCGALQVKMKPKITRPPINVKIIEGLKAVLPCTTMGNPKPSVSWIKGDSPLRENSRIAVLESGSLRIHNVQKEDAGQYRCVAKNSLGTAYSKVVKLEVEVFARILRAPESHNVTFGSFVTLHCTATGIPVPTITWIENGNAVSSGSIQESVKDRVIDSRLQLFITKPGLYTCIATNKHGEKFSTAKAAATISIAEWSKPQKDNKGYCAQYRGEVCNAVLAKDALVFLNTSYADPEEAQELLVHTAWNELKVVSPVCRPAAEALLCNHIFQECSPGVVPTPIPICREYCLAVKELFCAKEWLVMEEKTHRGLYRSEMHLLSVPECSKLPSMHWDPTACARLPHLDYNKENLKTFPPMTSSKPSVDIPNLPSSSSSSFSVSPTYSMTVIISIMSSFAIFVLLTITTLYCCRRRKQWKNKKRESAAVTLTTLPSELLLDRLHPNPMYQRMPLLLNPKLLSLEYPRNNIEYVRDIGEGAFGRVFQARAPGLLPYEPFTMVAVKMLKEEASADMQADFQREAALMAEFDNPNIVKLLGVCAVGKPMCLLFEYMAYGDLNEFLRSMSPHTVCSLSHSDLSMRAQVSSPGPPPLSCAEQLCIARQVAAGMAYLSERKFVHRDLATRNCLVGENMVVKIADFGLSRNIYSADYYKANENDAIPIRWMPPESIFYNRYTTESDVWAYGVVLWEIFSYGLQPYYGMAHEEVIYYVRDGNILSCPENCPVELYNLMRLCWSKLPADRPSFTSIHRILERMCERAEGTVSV
Particulars: at 0.1 µM.

Tyrosine-protein kinase Lck (Homo sapiens), sequence (P06239 2-509 limits assumed): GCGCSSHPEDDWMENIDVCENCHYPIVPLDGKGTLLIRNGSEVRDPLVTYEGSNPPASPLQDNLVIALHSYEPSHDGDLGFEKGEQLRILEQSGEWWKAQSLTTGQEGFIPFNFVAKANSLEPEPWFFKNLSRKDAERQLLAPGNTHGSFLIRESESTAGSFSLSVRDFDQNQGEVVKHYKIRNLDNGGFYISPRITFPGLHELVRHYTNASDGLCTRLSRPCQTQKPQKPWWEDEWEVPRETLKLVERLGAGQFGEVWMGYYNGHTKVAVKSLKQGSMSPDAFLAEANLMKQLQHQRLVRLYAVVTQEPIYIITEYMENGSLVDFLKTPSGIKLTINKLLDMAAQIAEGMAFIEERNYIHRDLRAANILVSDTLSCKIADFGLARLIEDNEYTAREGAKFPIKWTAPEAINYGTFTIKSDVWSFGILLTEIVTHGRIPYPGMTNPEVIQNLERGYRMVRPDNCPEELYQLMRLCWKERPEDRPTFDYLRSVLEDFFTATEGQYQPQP
Leukocyte tyrosine kinase receptor (Homo sapiens), sequence (P29376 whole entry): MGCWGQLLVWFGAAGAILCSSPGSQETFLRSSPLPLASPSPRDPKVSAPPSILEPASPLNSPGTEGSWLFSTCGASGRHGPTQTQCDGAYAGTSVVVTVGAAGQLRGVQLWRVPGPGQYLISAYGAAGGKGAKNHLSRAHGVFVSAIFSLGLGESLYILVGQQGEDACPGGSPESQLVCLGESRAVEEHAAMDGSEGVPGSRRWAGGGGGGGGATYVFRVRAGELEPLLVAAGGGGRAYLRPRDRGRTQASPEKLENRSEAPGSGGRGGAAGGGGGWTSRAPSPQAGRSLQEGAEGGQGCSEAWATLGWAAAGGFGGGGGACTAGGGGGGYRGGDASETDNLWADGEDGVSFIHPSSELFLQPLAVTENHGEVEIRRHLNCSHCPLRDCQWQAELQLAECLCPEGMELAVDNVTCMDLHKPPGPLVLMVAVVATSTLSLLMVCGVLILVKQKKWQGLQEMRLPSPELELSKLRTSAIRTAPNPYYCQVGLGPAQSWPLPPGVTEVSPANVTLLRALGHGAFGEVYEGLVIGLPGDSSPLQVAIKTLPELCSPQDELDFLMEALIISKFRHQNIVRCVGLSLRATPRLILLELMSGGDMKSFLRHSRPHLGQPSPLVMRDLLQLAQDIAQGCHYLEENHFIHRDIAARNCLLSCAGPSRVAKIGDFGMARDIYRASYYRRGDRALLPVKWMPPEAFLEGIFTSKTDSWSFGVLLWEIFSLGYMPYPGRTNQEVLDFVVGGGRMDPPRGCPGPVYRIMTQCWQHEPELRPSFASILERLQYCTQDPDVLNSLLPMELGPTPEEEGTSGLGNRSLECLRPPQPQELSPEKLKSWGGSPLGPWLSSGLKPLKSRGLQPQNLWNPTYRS
Mast/stem cell growth factor receptor Kit (Homo sapiens), P10721 [D816V], sequence (P10721 whole entry D816V): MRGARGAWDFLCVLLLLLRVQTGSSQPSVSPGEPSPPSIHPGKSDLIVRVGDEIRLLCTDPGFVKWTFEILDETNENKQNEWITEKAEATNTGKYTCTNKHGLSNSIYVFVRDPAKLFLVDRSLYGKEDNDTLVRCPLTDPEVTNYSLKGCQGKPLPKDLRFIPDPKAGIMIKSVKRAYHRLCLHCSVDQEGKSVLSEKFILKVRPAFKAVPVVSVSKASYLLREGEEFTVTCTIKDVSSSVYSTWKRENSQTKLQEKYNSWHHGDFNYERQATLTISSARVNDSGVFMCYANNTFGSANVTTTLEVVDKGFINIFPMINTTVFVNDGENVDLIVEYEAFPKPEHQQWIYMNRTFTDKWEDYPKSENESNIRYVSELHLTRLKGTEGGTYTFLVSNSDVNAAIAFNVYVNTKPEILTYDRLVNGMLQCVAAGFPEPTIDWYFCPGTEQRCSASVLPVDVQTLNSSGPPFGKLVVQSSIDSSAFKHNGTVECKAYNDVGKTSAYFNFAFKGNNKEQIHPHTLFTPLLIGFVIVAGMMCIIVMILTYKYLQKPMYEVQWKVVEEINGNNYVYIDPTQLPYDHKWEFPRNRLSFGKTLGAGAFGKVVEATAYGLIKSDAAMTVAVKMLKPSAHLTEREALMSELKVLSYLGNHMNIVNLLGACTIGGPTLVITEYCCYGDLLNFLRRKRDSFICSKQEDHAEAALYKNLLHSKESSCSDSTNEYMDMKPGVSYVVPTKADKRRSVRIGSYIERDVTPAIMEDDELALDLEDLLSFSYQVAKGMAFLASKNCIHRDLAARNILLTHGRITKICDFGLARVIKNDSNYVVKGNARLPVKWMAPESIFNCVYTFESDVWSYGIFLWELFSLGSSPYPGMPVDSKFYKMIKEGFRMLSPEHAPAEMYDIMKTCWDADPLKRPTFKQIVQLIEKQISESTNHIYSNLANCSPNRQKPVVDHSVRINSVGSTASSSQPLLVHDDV
Mast/stem cell growth factor receptor Kit (Homo sapiens), P10721 [T670I], sequence (P10721 whole entry T670I): as the sequence (P10721 whole entry D816V) above, with T670I, V816D counted along it
Mast/stem cell growth factor receptor Kit (Homo sapiens), P10721 [V560G], sequence (P10721 whole entry V560G): as the sequence (P10721 whole entry D816V) above, with V560G, V816D counted along it
Hepatocyte growth factor receptor (Homo sapiens), sequence (P08581 whole entry): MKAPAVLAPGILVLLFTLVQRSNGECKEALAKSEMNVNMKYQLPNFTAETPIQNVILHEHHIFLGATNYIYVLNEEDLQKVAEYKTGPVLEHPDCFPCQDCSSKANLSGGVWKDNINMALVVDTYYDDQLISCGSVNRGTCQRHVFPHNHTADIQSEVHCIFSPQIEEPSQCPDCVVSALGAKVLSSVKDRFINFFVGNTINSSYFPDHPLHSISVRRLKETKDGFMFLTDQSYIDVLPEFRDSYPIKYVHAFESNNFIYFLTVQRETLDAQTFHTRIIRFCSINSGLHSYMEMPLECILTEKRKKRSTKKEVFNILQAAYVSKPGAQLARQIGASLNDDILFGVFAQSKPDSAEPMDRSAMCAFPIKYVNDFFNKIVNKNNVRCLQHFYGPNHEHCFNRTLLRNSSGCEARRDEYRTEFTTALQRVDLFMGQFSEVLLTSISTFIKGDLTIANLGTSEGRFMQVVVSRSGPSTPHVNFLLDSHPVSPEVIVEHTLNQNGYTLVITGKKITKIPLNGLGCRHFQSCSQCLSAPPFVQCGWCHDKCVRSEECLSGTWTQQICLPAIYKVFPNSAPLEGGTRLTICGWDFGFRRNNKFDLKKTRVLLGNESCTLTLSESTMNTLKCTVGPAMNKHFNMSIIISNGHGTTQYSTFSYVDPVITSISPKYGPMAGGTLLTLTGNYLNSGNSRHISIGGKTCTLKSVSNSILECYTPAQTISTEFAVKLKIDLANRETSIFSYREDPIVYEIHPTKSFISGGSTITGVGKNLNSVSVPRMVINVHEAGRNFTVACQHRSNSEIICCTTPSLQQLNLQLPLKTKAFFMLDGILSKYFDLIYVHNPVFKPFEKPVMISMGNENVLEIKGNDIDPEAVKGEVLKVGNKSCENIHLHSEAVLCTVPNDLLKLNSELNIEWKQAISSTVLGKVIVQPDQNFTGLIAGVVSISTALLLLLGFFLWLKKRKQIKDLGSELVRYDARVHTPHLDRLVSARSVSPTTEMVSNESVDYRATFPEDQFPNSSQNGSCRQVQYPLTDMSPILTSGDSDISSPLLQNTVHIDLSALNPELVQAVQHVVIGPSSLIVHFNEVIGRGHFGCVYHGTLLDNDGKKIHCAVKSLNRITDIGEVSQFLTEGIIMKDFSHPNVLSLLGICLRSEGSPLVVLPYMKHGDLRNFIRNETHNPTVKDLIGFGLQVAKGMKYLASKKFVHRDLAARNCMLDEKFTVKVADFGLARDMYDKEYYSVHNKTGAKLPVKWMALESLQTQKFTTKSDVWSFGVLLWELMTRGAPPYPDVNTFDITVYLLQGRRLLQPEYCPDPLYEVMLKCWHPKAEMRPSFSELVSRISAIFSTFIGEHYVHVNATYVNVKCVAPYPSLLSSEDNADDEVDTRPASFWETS
Tyrosine-protein kinase Lyn (Homo sapiens), sequence (P07948 2-512 limits assumed): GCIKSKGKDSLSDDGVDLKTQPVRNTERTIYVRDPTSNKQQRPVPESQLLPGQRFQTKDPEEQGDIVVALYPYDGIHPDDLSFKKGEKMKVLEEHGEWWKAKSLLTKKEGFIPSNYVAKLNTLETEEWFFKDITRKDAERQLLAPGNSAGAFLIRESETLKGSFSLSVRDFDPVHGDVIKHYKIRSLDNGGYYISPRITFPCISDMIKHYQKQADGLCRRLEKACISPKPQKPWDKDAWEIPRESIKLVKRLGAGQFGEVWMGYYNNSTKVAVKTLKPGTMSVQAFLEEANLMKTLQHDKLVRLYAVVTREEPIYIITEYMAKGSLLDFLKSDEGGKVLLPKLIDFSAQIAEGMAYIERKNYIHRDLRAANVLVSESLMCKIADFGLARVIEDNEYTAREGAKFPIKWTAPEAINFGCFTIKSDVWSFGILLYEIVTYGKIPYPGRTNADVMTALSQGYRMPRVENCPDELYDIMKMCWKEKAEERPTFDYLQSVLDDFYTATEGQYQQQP
Mast/stem cell growth factor receptor Kit (Homo sapiens), sequence (P10721 whole entry): as the sequence (P10721 whole entry D816V) above, with V816D counted along it

As for `CC1(C)CC(n2cnc(-c3ccc(F)cc3)c2-c2ccnc(N)n2)CC(C)(C)N1`, the inhibition in test [1] was 2.82%; in test [2] it was -0.86%; in test [3], -3.56%; in test [4], 2.5%; in [5], 1.11%; in [6], 1.03%. For the same molecule, the inhibition in test [7] was -0.87%; in [8], -0.02%; in test [9] it was 6.94%; in test [10], 1.09%; in [11], 0.76%; in [12] it was 0.33%. The inhibition was 2.44% in test [13]; -0.62% in test [14]; 0.86% in test [15]; 0.86% in test [16]; 3.06% in test [17]; -5.05% in test [18]. Besides, the inhibition in test [19] turned out to be 5.56%; in test [20], 0.69%.

As for `NC(=O)c1ccc2c(-c3ccnc(NCCCO)n3)c(-c3ccc(F)cc3)nn2c1`, the inhibition in test [1] was 25.4%; in test [2], 8.24%; in test [3], 1.86%; in [4], 4.73%; in [5] it was 2.71%; in [6], -0.84%. The inhibition in [7] came out at 0.77%; in test [8], 2.46%; in test [9], 8.13%; in test [10], 4.67%; in test [11], 6.21%; in test [12] it was 6.82%. The inhibition in test [13] was determined as 12.1%; in test [14], 4.82%; in [15], 10.6%; in test [16] it was 5.01%; in test [17], 14.2%; in test [18], 7.18%. The figures for the inhibition in test [19] and in test [20] were 15.1% and 3.34%, respectively.

`CS(=O)(=O)Nc1ccc(-c2cc(-c3ccccc3)cc(C(N)=O)c2N)cc1`: the inhibition in test [1] was 21%; in [2] it was -0.43%; in test [3] it was -0.86%; in [4], -1.07%; in [5], 4.26%; in test [6] it was -0.45%. Further, the inhibition is -2.55% in test [7]; 1.3% in test [8]; 2.43% in test [9]; 2.46% in [10]; 2.83% in test [11]; 0.46% in test [12]. In addition, the inhibition is 3.24% in [13]; -1.81% in test [14]; 0.8% in [15]; 0.78% in test [16]; -0.18% in test [17]; -1.07% in test [18]. Further, the inhibition is 2.34% in test [19] and 1.31% in test [20].

Consider `COc1ccccc1-c1cc(/C=C2\C(=O)Nc3ncc(Br)cc32)cc(Br)c1O`, for which the inhibition in test [1] turned out to be 27.9%; in [2] it was 4.84%; in [3] it was 1.87%; in test [4], 3.92%; in test [5], 3.21%; in test [6], 1.58%. Moreover, the inhibition in test [7] was determined as 4.31%; in [8], 2.46%; in [9], 8.22%; in test [10], 3.94%; in test [11] it was 5.69%; in test [12] it was 6%. In addition, the inhibition in test [13] turned out to be 14.4%; in test [14], 4.58%; in [15], 9.46%; in [16], 3.28%; in test [17] it was 7.77%; in test [18], 1.57%. In addition, the inhibition came out at 4.03% in test [19] and 1.98% in test [20].

For the molecule `N#Cc1ccc2c(-c3ccnc(NC4CC4)n3)c(-c3ccc(F)cc3)nn2c1`, the inhibition in test [1] was 20.2%; in [2] it was -1.04%; in test [3], 2.35%; in [4], 1.28%; in [5] it was 0.73%; in test [6], 0.24%. In addition, the inhibition is 1.17% in [7]; 1.08% in [8]; 0.11% in test [9]; 1.05% in test [10]; -0.2% in test [11]; -0.29% in [12]. Moreover, the inhibition in test [13] was 1.87%; in [14] it was -0.74%; in test [15], 1.81%; in [16] it was 0.43%; in [17], 2.56%; in test [18], 3.34%. Also, the inhibition in test [19] was 3.65%; in test [20], 0.58%.

As to `CNC(=O)c1cncc(/C=C/c2ccccc2C)c1`, the inhibition in [1] amounted to 14.5%; in test [2] it was 1.55%; in test [3] it was 3.24%; in test [4] it was 3.26%; in [5], 4.48%; in test [6], 3.49%. In addition, the inhibition in test [7] stood at 5.75%; in test [8], 1.99%; in test [9] it was 7.19%; in [10], 2.41%; in [11], 2.98%; in [12] it was 7.42%. Besides, the inhibition in [13] is 18.9%; in [14] it was 3.73%; in [15], 14.9%; in test [16], -0.15%; in [17], 1.66%; in test [18], 9.7%. For the same molecule, the figures for the inhibition in test [19] and in [20] were 5.5% and 3.91%, respectively.

What is called inhibition is the drop in the measured response relative to a control, in per cent.

(Values after ChEMBL document CHEMBL1961873, “Compounds: GSK PKIS; Assays: Nanosyn kinase panel” (2012).)
